Data on 40 sequences can be found in the supplement of paper PMC6555819.

In the first assay the test system is THRa:RXRa (NR concentration 90 nM, RXRa partner concentration 90 nM). The assay can be described thus: PBM binding z-score (relative to random genomic background probes); higher = stronger binding; sequences stand for … in GC…GCGATTGACAGCGTAGAATGAAGG
In outline: (§1)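 Each nuclear receptor dimer, without ligand, was incubated for 1 h on custom Agilent 4×180K protein-binding microarrays. Binding was detected with antibodies against each partner (one per run), and scanned fluorescence was regression-normalized. The binding z-scores are referenced to random human genomic background probes.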
As to TTACCAAGGTGAGCTGAGCTCGTTGATCCAACTC, the PBM binding z-score was 1.

AGAACGAGGGCAATAAGTTGATAGCACGGGTGGC had a PBM binding z-score of 0.873.

Turning to CGTCAAAGATCAACTAAGGTAACGTAAAGCACGC, the PBM binding z-score turned out to be 4.69.

For AGAACGAGGGCAAGCTGAGTTGATAGCAGAGTAG, the PBM binding z-score was 1.35.

Take TTACCAAGGTGAAGGGTCGTTGATGCACGCCTTG: the PBM binding z-score came out at 2.35.

Consider CCGACTGGGGCAGAACGGTTACCATACCATCCGG, for which the PBM binding z-score was -0.413.

As for TCATATAGGTGAATGCTAGGTGAAAGTCCGATCT, the PBM binding z-score was 2.06.

With TGGCCTAGGTCATTGGGCCAGTATAGTACGCATC, the PBM binding z-score was 2.71.

For TCTTGTAGGTCAAGCAGGTTAAGAAAGCCTGAGT, the PBM binding z-score stood at 3.08.

ATCGAAAGGTCGAGGTGATTATAGAGAAAGGGAA: the PBM binding z-score was determined as 2.54.

In turn, CGAACGAGGGCATGGGTTGATAGCAAATGCCGAT returned a PBM binding z-score of 1.52.

As for TTATATAGGTAAACAGGTGAAAGTCCGTAAGTTA, the PBM binding z-score is 0.802.

CCTACTGGGCCAAAAAGGTCATTGAGGCCGATAA showed a PBM binding z-score of 3.4.

As for CCTACTGGGCCAAAGGTCATTCATTCCAATGCTC, the PBM binding z-score was found to be 3.3.

TAGCCTACGTCAGATCGGGCCAGTATACGCTATA registered a PBM binding z-score of 0.901.

Take ATCTCTAGGAAACAAGTTCAGTGAAAGAGAGGAC: the PBM binding z-score came out at 0.835.

Regarding CCAACTAGGTCAGAACAGGACAGTGAAGGATGAT, the PBM binding z-score amounted to 3.67.

With CCGACTGCGGCATAAGGTTACCATAAGCCAGCCC, the PBM binding z-score was determined as 2.11.

For a further assay, the system named is THRa homodimer (NR concentration 90 nM). The description is as above. The method, boiled down: as §1
In turn, CTCGAAAGGTCGGTTGAGGTGAGAATACGGATAA displayed a PBM binding z-score of 1.13.

As for TCTGCTAGGTCAGCTGGTCAGCTAACGAGCTGCC, the PBM binding z-score was -0.216.

Turning to GCTTGTAGATCATGGTTAAGAAAGACTAAGCTAA, the PBM binding z-score was -0.737.

In turn, TCTGCTAGGTCAGTTTGTCAGCTAACGAGCTGCC had a PBM binding z-score of 0.0715.

Take TCATATAGGTAAATGCTAGTTGAAAGTCCGATCT: the PBM binding z-score is -0.299.

The sequence TCTCGGAGGACACGTAAGGTCAGAGCTCGACATC registered a PBM binding z-score of 4.18.

Consider ATGTCTAGGTAAAGATAGTTCAGTGAATGCAAAT, for which the PBM binding z-score is -0.0958.

TATACAGGGTCAAAGTCCAGAGTACGAATGTCGA returned a PBM binding z-score of 1.15.

GGAACCAGGGCAAGTTGATAGCAGAGTTTGATGG gave a PBM binding z-score of 1.21.

The sequence CCTAGCAGGCCAGGGTCACTGAAGCATTTCGCTT yielded a PBM binding z-score of 1.02.

CGTCCAAGGTCAATGCTAGGACAGTGAAAGCATT gave a PBM binding z-score of 2.32.

For CCTACTGGGCCATTCATAGGTCATTGATCATATG, the PBM binding z-score amounted to 0.0409.

In the case of CGAACTAGGTGATCCAGGACAGTGAATACATTGA, the PBM binding z-score turned out to be 0.934.

ACTAGCAGGTCAAGTTTGGGTCACTCAAACAAAG gave a PBM binding z-score of 1.93.

Take TCTCGTAGATCAAGCAGGTTAAGAAAGCCTGAGT: the PBM binding z-score was -0.615.

Turning to GCTGCTAGGTCAGTTTGGTCAGCTAACGGGTACG, the PBM binding z-score is 0.147.

With CCTACTGGGCCATCAGATCATTGATATCAACGTT, the PBM binding z-score was -0.322.

As to CCGAGTGGGGCAGAAAGGTTACCATACCATCCGG, the PBM binding z-score is -0.05.

Consider AGTCAAAGTTCACTAGGTAACCTAAGATTCAGCT, for which the PBM binding z-score turned out to be 0.759.

In the case of TCTAGCAGGCCCGAGGGTCACTCAAGAGGTACGG, the PBM binding z-score is -0.376.

TCGACTAGGTTACCAATGGGGCATTCAGCTTTCT: the PBM binding z-score is 0.42.

On to GCGACTGGGGCATCAGCAGGTTAGCATAACTTAA, for which the PBM binding z-score was -0.74.

Take TTACCAAGGTGAGCTGAGCTCGTTGATCCAACTC: the PBM binding z-score was -0.222.

Turning to AGAACGAGGGCAATAAGTTGATAGCACGGGTGGC, the PBM binding z-score is -0.185.

Sequence CGTCAAAGATCAACTAAGGTAACGTAAAGCACGC registered a PBM binding z-score of 1.79.

For the sequence AGAACGAGGGCAAGCTGAGTTGATAGCAGAGTAG, the PBM binding z-score was -0.471.

Consider TTACCAAGGTGAAGGGTCGTTGATGCACGCCTTG, for which the PBM binding z-score worked out at 0.598.

Regarding CCGACTGGGGCAGAACGGTTACCATACCATCCGG, the PBM binding z-score is -0.791.

The sequence TCATATAGGTGAATGCTAGGTGAAAGTCCGATCT came in with a PBM binding z-score of 0.5.

As for TGGCCTAGGTCATTGGGCCAGTATAGTACGCATC, the PBM binding z-score stood at 0.295.

Sequence TCTTGTAGGTCAAGCAGGTTAAGAAAGCCTGAGT yielded a PBM binding z-score of 0.641.

With ATCGAAAGGTCGAGGTGATTATAGAGAAAGGGAA, the PBM binding z-score came out at 0.338.

Consider CGAACGAGGGCATGGGTTGATAGCAAATGCCGAT, for which the PBM binding z-score is 0.384.

The sequence TTATATAGGTAAACAGGTGAAAGTCCGTAAGTTA yielded a PBM binding z-score of 0.282.

For the sequence CCTACTGGGCCAAAAAGGTCATTGAGGCCGATAA, the PBM binding z-score was determined as 0.793.

In turn, CCTACTGGGCCAAAGGTCATTCATTCCAATGCTC returned a PBM binding z-score of 1.06.

On to TAGCCTACGTCAGATCGGGCCAGTATACGCTATA, for which the PBM binding z-score was -0.732.

As for ATCTCTAGGAAACAAGTTCAGTGAAAGAGAGGAC, the PBM binding z-score was 0.164.

The sequence CCAACTAGGTCAGAACAGGACAGTGAAGGATGAT registered a PBM binding z-score of 0.727.

Turning to CCGACTGCGGCATAAGGTTACCATAAGCCAGCCC, the PBM binding z-score is 1.49.
